Reference: PubChem BioAssay AID588855 (National Center for Advancing Translational Sciences (NCATS), 2011)
In all, about 410,000 compounds went through this assay and about 5,000 (1.2%) were called active. About 13% were inconclusive and are not listed. Calls follow the shape of the dose curve; as a rule, active = well fitted inhibition curve with a large enough effect; inconclusive = small, poorly fitted or top-dose-only effect; inactive = no such curve, though single readings can be large or run the other way. Many of the other results were omitted from the sample, so actives are more common in it than they were.

experiment: qHTS for Inhibitors of TGF-b; details: HepG2 CAGA-GFP TGF-b/SMAD3 reporter, GFP fluorescence, 18 h, TGF-beta stimulated, 500 pg/mL final; series mostly up to 46.1 µM; activity, negative = inhibition: at the top concentration; also: nearly all actives have a fitted effect of over 65% in size
Text: TGF-b is a main component in the TGF-b signaling pathway which plays diverse roles in cellular and development pathways. TGF-b is the mediated by the transcription factors Smads. Although the Smad-dependent pathway is the primary canonical TGF-b signaling node, TGF-b1 can also activate alternative signaling pathways, including those involving MAPK (ERK, JNK and p38). This interaction may mediate or enhance Smad-dependent responses, or can exert Smad-independent effects. The complexity of this signaling cascade allows the TGF-b superfamily to perform unique, overlapping or redundant functions. We believe that targeting the TGF-beta pathway at the Smad-transcription factor level may eliminate the consequences of disrupting the entire pathway and offer specificity without affecting other signaling pathways. Smad3 is the primary transducer of TGF-b's signals and Smad3 regulates many functions attributed to TGF-b signaling. We hypothesize that Smad3 inhibitors will selectively eliminate Smad3-specific TGF-beta signals without undesired off-target effects. We aim to identify Smad3-small molecule antagonists using a quantitative high throughput screening (qHTS) approach.
A high-throughput assay was developed to screen the NIH Molecular Libraries Small Molecule Repository (MLSMR). This is a cell based assay, where TGF-b is tagged with GFP. A counterscreen is run that looks at cytotoxicity (please see summary AID).
MH087449NIH Chemical Genomics Center [NCGC]
NIH Molecular Libraries Probe Centers Network [MLPCN]
Assay Submitter (PI): Sushil Rane, National Institute of […]
Suspensions of trypsinized HEPG2 CAGA-GFP cells were dispensed into white, tissue culture-treated, solid 1536-well plates at 5uL/well (1000 cells/well final concentration) in DMEM medium supplemented with 1% FBS. Plates were incubated at 37 degrees C for 2 hours, after which 23 nL of compounds or DMSO were delivered to each well using a pin tool. One uL of recombinant TGF-beta in DMEM (1% FBS) was then dispensed (500 pg/mL final concentration), and plates were incubated at 37 degrees C for 18 hours. The plates were measured on an Acumen eX3 Explorer plate reader for GFP fluorescence (ex488/em500-530). GFP values were calculated by determining the mean GFP fluorescence of individual cells, and compiling these values for each well to determine a total well GFP signal. The %Activity was determined from the corrected fluorescence values. A titration of the known TGF-B inhibitor SB431542 was included to monitor plate performance, while unstimulated HEPG2 (-TGF-B) control wells were used to normalize %Activity of identified inhibitors; unstimulated wells corresponded to 100%Activity (full inhibition), while stimulated cell controls (+DMSO) were used to normalize 0%Activity (no inhibition).
Concentration-response curves were fitted to the signals arising from the resulting fluorescence. The concentration-effect curves were then classified based on curve quality (r2), response magnitude and degree of measured activity, and compounds were subsequently categorized based on their curve class.
Potency is read from the fitted curve at half-maximal effect.

SMILES	activity, negative = inhibition	Potency
CNC(=O)c1csc(-c2ccccc2)n1	7.68% (inactive)	–
CSc1ccccc1NC(=O)CCS(=O)(=O)c1nc(-c2cccs2)cc(C(F)(F)F)n1	4.38% (inactive)	–
CCn1cc(C(=O)NCCc2ccccc2)c(=O)c2cc(S(=O)(=O)N3CCCCCC3)ccc21	-16.6% (inactive)	–
COc1ccc(S(=O)(=O)c2c(Nc3ccc(C)cc3)sc(C(=O)c3ccc(C)cc3)c2N)cc1	-2.77% (inactive)	–
CCCCNc1ccc(-c2nc(-c3ccncc3)no2)cc1[N+](=O)[O-]	-16.9% (inactive)	–
CCN(C(=O)COc1ccc(C(=O)c2ccccc2)cc1)c1ccccc1	-18% (inactive)	–
CC(=O)c1cccc(NC(=O)c2nc(-c3ccccc3)n(-c3cccc(C)c3)n2)c1	-25.9% (inactive)	–
Cc1c(-c2cccc(NC(=O)C(C)(C)C)c2)nc2ncccn12	-12.9% (inactive)	–
Cc1ccc(Nc2ccccc2N)cc1	27.6% (inactive)	–
Cc1ccc2c(c1)N(C(=O)Nc1ccc(Br)cc1F)CCO2	1.64% (inactive)	–
O=C(O)C1CCN(c2ccc([N+](=O)[O-])cc2[N+](=O)[O-])CC1	34.7% (inactive)	–
Cc1nn(CC(=O)N2CCN(c3cccc(C(F)(F)F)c3)CC2)c(=O)c2cc3sccc3n12	-15.7% (inactive)	–
Cc1cc([N+](=O)[O-])ccc1NCc1cccc([N+](=O)[O-])c1	–	10 µM (active)
CN(c1ccccc1)S(=O)(=O)c1cc(C(=O)Nc2nc3ccccc3[nH]2)ccc1Cl	-7.35% (inactive)	–
O=C1CCCC2=C1C(c1cccs1)CC(=O)N2c1ccc(F)cc1 (stereo not given)	16.1% (inactive)	–
COc1ccc(OC)c(CCNC(=O)CCCn2c(=O)c3cccn3c3cccnc32)c1	-4.81% (inactive)	–
Cc1ccccc1CCNC(=O)C1CCN(c2nc3ccccc3nc2C(F)(F)F)CC1	-5.82% (inactive)	–
CCn1cc(C(=O)N2CCN(c3cc(Cl)ccc3C)CC2)c(=O)c2cc(S(=O)(=O)N3CCCC3)ccc21	-8.29% (inactive)	–
CN(c1ccccc1)S(=O)(=O)c1ccc(C(=O)N2CCN(c3ccccc3Cl)CC2)cc1	–	15.8 µM (active)
CC(C)c1ccc(NC(=O)c2cc(S(=O)(=O)N3CCc4ccccc4C3)ccc2F)cc1	17.2% (inactive)	–

SMILES	activity, negative = inhibition	Potency
COc1ccc(CNC(=O)c2cc3c(s2)-c2ccccc2OC3)cc1	3.78% (inactive)	–
Cc1ccc(C)c(Nc2nnc(-c3ccc(C)c(S(=O)(=O)N4CCCCC4)c3)c3ccccc23)c1	-18.5% (inactive)	–
Cc1ccc(C)c(N2CCN(S(=O)(=O)c3ccc4c(c3)C(C(C)C)C(=O)N4)CC2)c1 (stereo not given)	–	15.8 µM (active)
CCOc1ccc(-c2n[nH]c3c2C(c2ccccc2OC)N(c2ccc(Br)cc2)C3=O)cc1 (stereo not given)	1.86% (inactive)	–
Cc1ccc(C(C)C)c(OCCSc2nc3ccccc3n2CC(=O)O)c1	-8.84% (inactive)	–
CCOC(=O)C[C@H]1c2ccc(C(F)(F)F)cc2S(=O)(=O)N1c1ccccc1	–	14.1 µM (active)
O=S(=O)(Nc1cccc2cccnc12)c1cccc2cccnc12	–	1.78 µM (active)
COc1ccc(CC(N)c2csc(NC(=O)Nc3ccc(C(C)C)cc3)n2)cc1 (stereo not given)	-98.2% (inactive)	–
COc1ccc2c(c1)c(=Cc1ccc(N(C)C)cc1)c1cc(-c3ccccc3)[n+](C)n12	–	5.01 µM (active)
CC(=O)c1ccc2c(c1)c1ccccc1n2CC(C)C	–	7.08 µM (active)
Nc1nc(N)c(N=O)c(N)n1	-18.6% (inactive)	–
CCCCCCC1(C)NC(c2ccc3c(c2)OCO3)=CC(c2ccccc2O)N1 (stereo not given)	-2.64% (inactive)	–
COC(=O)c1ccc(OC)c(Cn2c(=O)n(Cc3ccccc3)c(=O)c3c2c2cc(OC)ccc2n3C)c1	-1.14% (inactive)	–
COc1ccc(N=C2SC(C(=O)Nc3ccc(F)cc3)CC(=O)N2C)cc1 (stereo not given)	3.67% (inactive)	–
Cc1cc(C)cc(NS(=O)(=O)c2ccc(Oc3ncc(C(F)(F)F)cc3Cl)cc2)c1	–	12.6 µM (active)
COc1ccccc1CNc1nc(Nc2ccccc2Cl)c2sccc2n1	-8.9% (inactive)	–
CCN1CCC(O)(/C=C/c2ccc(C)cc2)C(C(=O)/C=C/c2ccc(C)cc2)C1 (stereo not given)	–	11.2 µM (active)
Cc1ccc(S(=O)(=O)/N=C2\C=C(NS(=O)(=O)c3ccc(C)cc3)C(=O)c3ccccc32)cc1	–	11.2 µM (active)
COc1ccccc1C(=O)Nc1ccc(Nc2ccccc2)cc1	0% (inactive)	–
COc1ccc(CNc2nc(-c3ccc(Cl)cc3)nn2S(=O)(=O)c2ccc(C)cc2)cc1	-14.6% (inactive)	–

SMILES	activity, negative = inhibition	Potency
CCCn1c(=N)c(C(=O)NCc2ccccc2)cc2c(=O)n3cccc(C)c3nc21	86.4% (inactive)	–
CCOC(=O)c1ccc(NC(=O)c2c(NCc3cccs3)sc3c2CCCC3)cc1	-35.9% (inactive)	–
O=C(/C(=C/c1cccc(Cl)c1)c1nc2ccccc2[nH]1)c1ccccc1	–	3.16 µM (active)
CCOC(=O)Cn1c(=O)n(C2CCCCC2)c2nc(-c3cccc(OC)c3)nc(C(N)=O)c21	1.49% (inactive)	–
OC(Cc1ccc2ccccc2n1)c1ccc(Cl)c(Cl)c1 (stereo not given)	8.76% (inactive)	–
CCOC(=O)c1ccccc1NC(=O)c1nn(-c2ccc(OC)c(Cl)c2)c(=O)c2c1c1ccccc1n2C	-24.8% (inactive)	–
CN(C)c1ccc(/C=C2\C=Cc3ccccc32)cc1Br	-2.44% (inactive)	–
CCOC(=O)C1=C(c2ccccc2)Nc2ncnn2C1c1ccc(Cl)cc1 (stereo not given)	9.18% (inactive)	–
COc1ccc(C2C(=O)N(C3CCCCC3)CC(=O)N2Cc2ccccc2Cl)cc1OC (stereo not given)	0.844% (inactive)	–
COc1ccc(CCNC(=O)CCc2c(C)nc3c(c(C)nn3-c3ccc(C)c(C)c3)c2C)c(OC)c1OC	1.19% (inactive)	–
CCCCS(=O)(=O)c1oc(-c2cccs2)nc1S(=O)(=O)c1ccccc1	–	3.16 µM (active)
O=C1c2ccccc2C(=O)N1c1ccc(S(=O)(=O)N2CCOCC2)c2ccccc12	3.68% (inactive)	–
CCOC(=O)C1CCN(C(=O)CSc2c3c(nc4ccc(Cl)cc24)CCCC3)CC1	–	15.8 µM (active)
CCC(=O)N1CCc2cc(S(=O)(=O)NCCC(=O)Nc3cccc(C)c3C)ccc21	3.97% (inactive)	–
O=C(NCCc1ccccc1)C(=O)NCC(c1ccco1)S(=O)(=O)c1ccccc1 (stereo not given)	5.98% (inactive)	–
CCCN(CCC)CCCNC(=O)Cn1ncc2c3ccccc3n(Cc3ccccc3)c2c1=O	1.04% (inactive)	–
COc1ccc(N2CCN(CCNC(=O)c3nnc(Cc4c(F)cccc4Cl)o3)CC2)cc1	0% (inactive)	–
Oc1c(CN2CCN(c3ccc(F)cc3)CC2)cc(Cl)c2cccnc12	–	7.08 µM (active)
COc1ccc(OCCCn2c(C)nc3cc(C)c(C)cc32)cc1	-10.2% (inactive)	–
Oc1c(C(c2ccccc2Cl)N2CCOCC2)sc2nc(-c3ccco3)nn12 (stereo not given)	-0.624% (inactive)	–
